# Data: the supplement of paper PMC6555819
# Legend:
# Test in all cases: PBM binding z-score (relative to random genomic background probes); higher = stronger binding; sequences stand for … in GC…GCGATTGACAGCGTAGAATGAAGG
# [1] = tested on: FXR:RXRa (NR concentration 270 nM, RXRa partner concentration 90 nM)
# Procedure, shortened: (§1)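 For binding z-scores, the reference was random background probes on custom Agilent 4×180K protein-binding microarrays. These arrays were incubated 1 h with ligand-free nuclear receptor dimers in PBS pH 7.4, 2% milk, 0.02% Triton X-100, 1 mM DTT, 0.2 mg/mL BSA and 0.4 mg/ml salmon testes DNA. Fluorescence was scanned after antibody detection of each partner (one per run) and regression-normalized.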
# [2] = tested on: LXRa:RXRa (NR concentration 270 nM, RXRa partner concentration 90 nM)
# Procedure, shortened: as §1
# [3] = tested on: LXRa homodimer (NR concentration 270 nM)
# Procedure, shortened: as §1
# [4] = tested on: LXRb:RXRa (NR concentration 270 nM, RXRa partner concentration 90 nM)
# Procedure, shortened: as §1
# [5] = tested on: LXRb homodimer (NR concentration 270 nM)
# Procedure, shortened: as §1
# [6] = tested on: PPARa:RXRa (NR concentration 270 nM, RXRa partner concentration 90 nM)
# Procedure, shortened: as §1
# [7] = tested on: PPARg:RXRa (NR concentration 180 nM, RXRa partner concentration 90 nM)
# Procedure, shortened: as §1
# [8] = tested on: PPARg:RXRa 270nM:90nM, anti-RXR (NR concentration 270 nM, RXRa partner concentration 90 nM)
# Procedure, shortened: as §1
# [9] = tested on: PPARg:RXRa 30nM:10nM, anti-RXR (NR concentration 30 nM, RXRa partner concentration 10 nM)
# Procedure, shortened: as §1
# [10] = tested on: PPARg:RXRa 90nM:30nM, anti-RXR (NR concentration 90 nM, RXRa partner concentration 30 nM)
# Procedure, shortened: as §1
# [11] = tested on: PPARg:RXRa DBDmut IVT, anti-RXR (DBD mutation: RXRa K156A/R161A, NR concentration 270 nM, RXRa partner concentration 90 nM)
# Procedure, shortened: as §1
# [12] = tested on: PPARg:RXRa IVT, anti-PPARg (NR concentration 270 nM, RXRa partner concentration 90 nM)
# Procedure, shortened: as §1
# [13] = tested on: PPARg DBDmut:RXRa IVT, anti-PPARg (DBD mutation: PPARg1 K132A/R137A, NR concentration 270 nM, RXRa partner concentration 90 nM)
# Procedure, shortened: as §1
# [14] = tested on: PPARg DBDmut IVT, anti-PPARg (DBD mutation: PPARg1 K132A/R137A, NR concentration 270 nM)
# Procedure, shortened: as §1
# [15] = tested on: PPARg homodimer (NR concentration 180 nM)
# Procedure, shortened: as §1
# [16] = tested on: PXR:RXRa (NR concentration 270 nM, RXRa partner concentration 90 nM)
# Procedure, shortened: as §1
# [17] = tested on: PXR homodimer (NR concentration 270 nM)
# Procedure, shortened: as §1
# [18] = tested on: RARa:RXR (NR concentration 270 nM, RXRa partner concentration 90 nM)
# Procedure, shortened: as §1
# [19] = tested on: RARa homodimer (NR concentration 270 nM)
# Procedure, shortened: as §1
# [20] = tested on: RARb:RXRa (NR concentration 270 nM, RXRa partner concentration 90 nM)
# Procedure, shortened: as §1
Sequence,PBM binding z-score [1],PBM binding z-score [2],PBM binding z-score [3],PBM binding z-score [4],PBM binding z-score [5],PBM binding z-score [6],PBM binding z-score [7],PBM binding z-score [8],PBM binding z-score [9],PBM binding z-score [10],PBM binding z-score [11],PBM binding z-score [12],PBM binding z-score [13],PBM binding z-score [14],PBM binding z-score [15],PBM binding z-score [16],PBM binding z-score [17],PBM binding z-score [18],PBM binding z-score [19],PBM binding z-score [20]
GCTAGCAGGCCATTTGGGTCAATCAATGACGGGC,0.192,0.264,-0.476,0.271,-0.737,1.4,0.636,0.364,-1.07,-0.156,1.77,1.92,-1.29,-0.902,-0.569,0.511,0.261,0.95,-0.573,1.3
ATCGAAAAGTCGACGAGGTGAGTATACACCGTTT,0.048,-0.0396,-0.471,0.0525,-0.29,0.426,0.914,0.0655,0.0856,-0.125,-0.448,0.432,0.0649,0.51,-0.218,0.103,-0.0447,0.451,-0.121,0.388
CCGACTGGGGCAAAGGTTCCCATACTCAGTACGA,-0.153,-0.12,-0.431,-0.0438,-1.02,3,7.57,6.87,6.55,6.97,4.43,4.51,-0.428,-0.816,-0.0222,-0.128,-0.291,0.588,0.117,0.831
GCTGCTAGGTCAGGTTGGTCAGCAAACGGGTACG,1.13,0.793,-0.389,0.519,-0.114,1.52,0.5,0.829,-0.344,0.0879,2.74,2.2,-0.864,-0.495,0.7,0.33,-0.684,0.7,-0.687,3.25
ATTAGCAGGCCAAGTTTGGGTCACTCAAACAAAG,0.082,0.215,-0.128,0.803,-0.539,1.62,0.124,0.309,-0.279,0.138,0.708,1.31,-0.0201,-0.208,0.531,0.924,0.144,1.97,-0.273,1.83
TCTAGTTGGTCACAGAGGTCACACACGACGGGTA,4.73,4.98,3.92,4.46,1.51,4.84,4.45,5.18,4.12,5.26,2.85,4.35,1.86,0.876,6.9,5.58,2.89,6.16,4.36,4.28
GCTAGTAGGCCATTTGGGTCACTCAATGACGGGC,-0.0419,-0.00892,-0.666,-0.044,-0.894,1.98,2.27,2.41,0.459,1.79,5.94,5.02,-0.157,-0.997,0.311,0.202,-0.242,0.598,-0.704,1.47
CCTATTAGTTGGCCATAAGGGCAACCGAAGCTCG,0.403,0.0422,-0.122,-0.00443,-0.0843,0.154,0.332,0.665,-0.257,0.493,0.405,0.608,0.65,-0.464,0.599,0.101,0.238,0.307,0.354,1.11
GCTCGTAGGACAAGGTCAGAGCTTTGTCCGTAGA,1.45,1.74,-0.722,1.25,-0.639,2.44,0.258,1.16,-0.473,0.455,0.0127,1.08,-1.37,-1.3,0.722,1.63,-0.493,2.13,-1.71,3.16
TAGCCTAGGTCATGGGCCAGCATACCACGCGAAC,4.04,3.14,0.0336,2.05,-0.463,3.9,3.38,3.53,1.26,2.69,1.68,3.04,0.798,-0.0378,1.22,1.38,-0.554,2.74,-0.41,3.79
GCTATTAGTTGAAAGGGCAGCCGAATGATTCTCG,0.117,0.132,-0.239,0.0989,-0.467,1.69,1.92,3.53,1.46,3.05,0.343,0.268,-0.735,-0.14,0.871,0.09,0.28,0.515,0.871,1.78
TGAAGGAGGTTAAAGATCAGGGAACGTGGCGTCG,2.43,2.05,0.112,1.62,0.187,3.67,4.96,5.81,4.55,6.03,1,2.36,0.183,-0.165,1.34,1.63,0.472,2.7,0.897,1.74
GCTAGCAGGCCATTTGGGTCACTCAGTGACGGGC,0.0736,-0.00862,-0.609,-0.133,-1.43,1.14,0.272,0.402,-0.825,-0.0196,1.94,2.44,-0.601,-0.52,-0.213,0.3,-0.321,0.684,-0.725,1.44
TCATATAGGGAAAGGTGAAAGTCGAACGATATGA,0.779,1.31,-0.25,1.43,-0.112,2.68,2.13,3.56,4.47,3.88,2.4,2.31,0.712,0.709,0.702,0.972,0.00313,1.74,0.496,1.78
AATACAGCGTCATCGTAGGCCAGAGTACGCACAG,-0.326,-0.432,-0.689,-0.757,-0.269,-0.355,0.716,-0.141,-0.189,-0.519,-0.562,0.0727,0.418,-0.309,-0.333,-0.367,-0.167,-0.0509,-0.571,-0.182
GCACGGAGGACAAGGTCAGAGCTTTGTCCGTAGA,1.87,1.26,-0.362,1.23,-0.916,2.15,0.53,1.2,-0.394,0.459,-0.0936,0.429,-1.21,-1.21,0.85,1.72,-0.197,2.03,-0.486,3.27
CAAACTAGGTCACCAAAGGTCAAAGTCGAATGAC,7.53,8.61,8.25,7.82,3.21,6.74,10.1,8.27,6.41,8.55,8.22,9.1,3.38,2.17,3.38,6.88,2.28,7.52,3.8,5.85
CCTATTGGTTGACCATAAGGGCAACCGAAGCTCG,0.484,-0.0111,-0.255,0.153,-0.527,0.421,0.215,0.235,-0.263,-0.214,-1.11,0.135,-0.489,-1.22,0.0166,0.326,-0.293,0.774,-0.166,1.26
TAGCCTAGGTCAGATCGGGCCAGTATGCGCTATA,2.71,1.19,-0.503,0.727,-0.424,1.73,0.328,0.593,-0.423,0.0994,0.347,1.3,-0.699,-0.549,-0.654,0.891,-0.704,0.898,-0.754,3.16
